91 molecules from PubChem BioAssay AID1851 (National Center for Advancing Translational Sciences (NCATS), 2009) can be followed below.

In all, about 16,000 compounds went through this assay and about 4,000 (25%) were called active. Another 26% or so got no clear call; they are omitted. These entries were drawn from the full list. A number with no mark means an inactive call. The call rests on the fitted dose curve; in most records, active means well fitted curve in the direction sought with a large enough effect; inconclusive means small, poorly fitted or top-dose-only effect, or effect the other way; inactive means no such curve, though single readings can be large or run the other way.
On the % scale 0 is the no-effect control and ±100 the full control effect.

The target of this experiment is Cytochrome P450 2C9 (Homo sapiens) (UniProt P11712). Briefly: Cytochrome panel assay with activity outcomes. The note with it: recombinant CYP, pro-luciferin dealkylation, luminescence, p450-cyp2c9; series mostly up to 57.1 µM.
Sequence of Cytochrome P450 2C9 (Homo sapiens) (P11712 whole entry, looked up): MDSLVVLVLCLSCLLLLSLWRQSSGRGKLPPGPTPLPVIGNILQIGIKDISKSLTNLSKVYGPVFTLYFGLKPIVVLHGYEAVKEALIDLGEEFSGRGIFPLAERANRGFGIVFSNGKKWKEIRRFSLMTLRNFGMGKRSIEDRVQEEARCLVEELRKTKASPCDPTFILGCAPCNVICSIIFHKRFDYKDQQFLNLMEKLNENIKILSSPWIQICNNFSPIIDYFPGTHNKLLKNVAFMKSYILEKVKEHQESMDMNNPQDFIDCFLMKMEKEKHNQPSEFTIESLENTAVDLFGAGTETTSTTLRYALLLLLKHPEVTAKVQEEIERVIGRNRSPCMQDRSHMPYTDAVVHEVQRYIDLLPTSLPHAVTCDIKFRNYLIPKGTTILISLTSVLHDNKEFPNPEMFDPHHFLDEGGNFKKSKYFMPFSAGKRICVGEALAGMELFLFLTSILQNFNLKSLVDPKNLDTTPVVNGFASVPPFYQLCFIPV
Usually AC50 stands for the midpoint of the concentration-response curve, whichever way the signal moves. Take `OC(CN1CCCCC1)CN1CCCCC1`: the AC50 result is “inactive”.
For `CSc1nnnc2ccccc12`, the activity, negative = inhibition was 14.9% [at 11.4 µM].
Same read-out and setting: the value for `CC(=O)N[C@H](Cc1ccc(O)cc1)C(=O)O` was 2.06% [at 11.4 µM].
Still for that read-out and setting: the value for `COc1cccc([C@H](O)Cn2cc(-c3ccc(CON=C(C)C)cc3)nn2)c1` was -13.3% [at 11.4 µM].
As for `Cc1ccccc1S(=O)(=O)c1c(C)cc(-c2ccccc2)[nH]c1=O`, the AC50 is 22.4 µM (active).
On to `CC(C)NC(=O)/C(=N\O)c1ccccc1`, for which the AC50 result was “inactive”.
Same read-out and setting: for `Cc1cccc(NC(=O)NNC(=O)c2cc(-c3ccccc3Cl)nc3ccccc23)c1` the value was 1.58 µM (active).
In the case of `O=C(N/N=C\c1cccc(O)c1)c1ccncc1`, the activity, negative = inhibition was 1.23% [at 11.4 µM].
Turning to `Cc1nc2cnc(N(C)C)nc2n(CCC#N)c1=O`, the AC50 entry is “inactive”.
On to `NS(=O)(=O)c1ccc(NS(=O)(=O)c2ccc(NC(=O)c3ccc(-c4ccccc4)cc3)cc2)cc1`, for which the AC50 was 0.2 µM (active).
For the molecule `Cc1n[nH]c(=S)n1/N=C/c1ccccc1OCc1ccc(Cl)cc1`, the AC50 result was “inactive”.
The same measure, in the same setting: the value for `CCc1nc(N2CCC3(CC2)OCCO3)c2nnn(Cc3ccccc3Cl)c2n1` was 11.2 µM (active); that for `O=C(c1cccc(F)c1)N1CCC2(CC1)CCN(c1ccccc1)CC2` was “inactive”.
Still for that read-out and setting: the value for `Cc1ccc(C)c(NC(=S)N(CCc2nc3cc(C)c(C)cc3[nH]2)Cc2cccnc2)c1` was 3.98 µM (active); that for `O=C(c1cc(C(F)(F)F)cc(C(F)(F)F)c1)N1CCC2(CCN(Cc3nccs3)CC2)CC1` was 12.6 µM (active).
Turning to `CC(C)[C@H](NC(=O)OC(C)(C)C)[C@@H](O)CC(=O)C(C)(C)C`, the activity, negative = inhibition is 9.81% [at 11.4 µM].
`COc1ccc(C(=O)NC(=S)NCc2ccccc2)cc1`: the AC50 was 15.8 µM (active).
Turning to `CCn1nc2cc(C(=O)NCC34CC5CC(CC(C5)C3)C4)ccc2c1OC`, the AC50 is 14.1 µM (active).
For the molecule `CC(C)Cn1cnc2c(Sc3c([N+](=O)[O-])ncn3C)nc(N)nc21`, the activity, negative = inhibition is 29.4% [at 11.4 µM].
As to `O=C(c1ccc(S(=O)(=O)N2CCCCCC2)cc1)N1CCC(CN2C(=O)c3cccc4cccc(c34)C2=O)CC1`, the AC50 result was “inactive”.
On the same count and under the same terms, the value for `Cc1ccc(Sc2nc(C)cc(C)c2S(C)(=O)=O)cc1` was 3.55 µM (active).
Take `COc1ccc2nc(SCC(=O)Nc3ccc4c(c3)OCCO4)[nH]c2c1`: the half-maximal activity concentration (AC50) is 2.24 µM (active).
For `CS(=O)(=O)Nc1cccc(-c2ccc3ncnc(N4CCNCC4)c3c2)c1`, the activity, negative = inhibition was -12.1% [at 2.29 µM].
As for `O=C(Nc1nnc(SCc2ccc(Cl)cc2Cl)s1)C1COc2ccccc2O1` (stereo unspecified), the AC50 was 7.08 µM (active).
The same measure, in the same setting: the value for `CN(C)c1ncc2nc(CCc3ccccc3)c(=O)n(Cc3cccs3)c2n1` was 15.8 µM (active).
Still for that read-out and setting: the value for `Cc1nc2c(C(=O)NCc3ccc4c(c3)OCO4)c[nH]n2c(=O)c1Cc1ccccc1F` was 0.501 µM (active).
Regarding `CS(=O)(=O)N1CCC2(CC1)CN(Cc1nccs1)C2`, the AC50 is 10 µM (active).
As for `O=C(O)/C=C\C(=O)Nc1ccc2c(c1)C(=O)c1cc(F)ccc1-2`, the activity, negative = inhibition was -23.6% [at 11.4 µM].
Take `O=C(Nc1cccc(F)c1)N1CCC2(CCNCC2)CC1`: the AC50 entry was “inactive”.
Same read-out and setting: the value for `COCC(=O)N1CCC2(CCCN(C(=O)Nc3cccc(C#N)c3)C2)CC1` was “inactive”; that for `Cc1c(Cl)c([N+](=O)[O-])nn1Cc1ccc(C(=O)N/N=C\c2cccc(Br)c2)o1` was 5.62 µM (active); that for `CN(C)c1ncc2nc(-c3ccc(F)cc3)c(=O)n(C)c2n1` was “inactive”.
Still for that read-out and setting: the value for `CCn1c(SCC(=O)NC2CCCCC2)nc2c(c1=O)SC(C)C2` (stereo unspecified) was “inactive”; that for `Oc1ccc(C2Nc3cccc4cccc(c34)N2)c(O)c1` was 14.1 µM (active).
The same measure, in the same setting: for `Cc1ccc(OCC(=O)Nn2cnc3ccccc32)cc1` the value was “inactive”; for `NCCC(=O)O`, “inactive”; for `O=C(c1ccco1)N(CCC(c1ccccc1)c1ccco1)Cc1ccco1` (stereo unspecified), 2.24 µM (active).
For `CCOc1ccc(N(C(C)C(=O)NC(C)CC)S(C)(=O)=O)cc1` (stereo unspecified), the AC50 is 5.62 µM (active).
Same read-out and setting: for `C[C@@H](C(=O)Nc1ccc2ccccc2c1)[C@@H]1C[C@@]1(C)[C@@H](NS(=O)(=O)c1ccc(-c2ccccc2)cc1)c1ccccc1` the value was “inactive”; for `C[N+](C)(C)CCO`, “inactive”.
In the case of `COc1ccccc1CNc1ncnc2ccc(-c3ccc(C(=O)N(C)C)cc3)cc12`, the activity, negative = inhibition was 0.573% [at 2.29 µM].
On to `COC(=O)C1(C)C=C2C(=C(c3ccccc3)C(=O)C2C)CN1` (stereo unspecified), for which the half-maximal activity concentration (AC50) was 10 µM (active).
For the molecule `c1cncc(-c2ccc3ncnc(NC4CCNCC4)c3c2)c1`, the activity, negative = inhibition was 12.8% [at 2.29 µM].
For the molecule `O=C1CCCC=C1[C@H](O)c1ccc([N+](=O)[O-])cc1`, the activity, negative = inhibition is -18.1% [at 11.4 µM].
Turning to `CCCCC(=O)NNC(=S)NC(=O)c1cccc([N+](=O)[O-])c1`, the concentration at half-maximal activity (AC50) was 10 µM (active).
Same read-out and setting: the value for `COCCn1c(=O)c(-c2cn(C)c3ccccc23)nc2cnc(N3CCNCC3)nc21` was “inactive”; that for `CCOCc1cnc(C)nc1NCC(=O)c1c(C)[nH]c2ccccc12` was “inactive”; that for `Clc1ccccc1OCCCCN1CCCC1` was “inactive”.
The same measure, in the same setting: for `C[C@@H](Cc1ccccc1)Nc1ncnc2c1ncn2[C@@H]1O[C@@H](CO)[C@H](O)[C@@H]1O` the value was “inactive”.
For `CC(C)NCC[C@@H](O)c1cc2ccccc2o1`, the activity, negative = inhibition is 17.2% [at 11.4 µM].
Same read-out and setting: the value for `CN1CCN(c2ccnc(-c3cccc(NS(C)(=O)=O)c3)n2)CC1` was -3.66% [at 2.29 µM].
As for `CO/N=C(/CNC(=O)c1ccc(Cl)cc1Cl)c1ccc(Cl)cc1`, the AC50 is 1.12 µM (active).
Still for that read-out and setting: for `CCCn1cnc2c1c(=O)n(CCCCC(C)=O)c(=O)n2C` the value was “inactive”.
The same measure, in the same setting: the value for `Cc1sc(N)c(C(=O)c2cccc(C(F)(F)F)c2)c1C` was “inactive”; that for `Cn1c2c(c(=O)n(C)c1=O)C(C(F)(F)F)(C(F)(F)F)N=C(c1ccc(Cl)cc1)N2` was 2 µM (active); that for `CC1(C)CC(=O)C2=C(C1)Oc1nc3ccccc3cc1C2C(C#N)C#N` (stereo unspecified) was 3.55 µM (active).
As for `CCOc1ccc(NC(=O)N2CCC(c3ccc(C)cc3)C2)cc1` (stereo unspecified), the AC50 result is “inactive”.
For `CC(C)(SCc1ccccc1)[C@H](N)C(=O)O`, the activity, negative = inhibition was -5.67% [at 11.4 µM].
Same read-out and setting: for `N[C@@H](Cc1nn[nH]n1)C(=O)O` the value was -8.85% [at 11.4 µM].
For `CN(C)C(=O)c1ccc(-c2cc(N(C)Cc3ccco3)ncn2)cc1`, the activity, negative = inhibition is 0.869% [at 2.29 µM].
In the case of `CN(C)C(=O)c1ccc(-c2nc(N(C)Cc3ccco3)c3ccccc3n2)cc1`, the activity, negative = inhibition is 5.2% [at 2.29 µM].
Same read-out and setting: for `O=C(O)NCC1CCCCC1` (tested in a mixture with another compound) the value was -18.2% [at 11.4 µM].
In the case of `O=C(/C=C/c1cccnc1)c1ccc(NC(=O)c2cccc(Br)c2)cc1`, the AC50 is 4.47 µM (active).
Regarding `CCN(CC)[C@@H](C)CN1c2ccccc2Sc2ccccc21`, the AC50 result is “inactive”.
For `Cc1cccc(NC2=NC(=S)N(c3ccc(C(=O)O)cc3)C23CCCCC3)c1`, the AC50 is 25.1 µM (active).
Same read-out and setting: the value for `O=C(c1n[nH]c(=O)c2ccccc12)N1CCN(C2c3ccccc3-c3ccccc32)CC1` was 2.82 µM (active).
As for `COc1ccc(OC)c(C2C(C(=O)Nc3nc4ccccc4s3)=C(C)NC3=C2C(=O)CCC3)c1` (stereo unspecified), the half-maximal activity concentration (AC50) was 0.631 µM (active).
On to `COc1ccccc1CNc1ncncc1-c1ccccc1C`, for which the activity, negative = inhibition was 11.7% [at 2.29 µM].
On the same count and under the same terms, the value for `CCOC(=O)c1c(O)[nH]c(=O)c(CC)c1C` was 4.97% [at 11.4 µM].
On to `CC[C@@H]1OC(=O)[C@H](C)[C@H](O[C@@H]2C[C@](C)(OC)[C@H](O)[C@H](C)O2)[C@H](C)[C@H](O[C@@H]2O[C@@H](C)C[C@@H](N(C)C)[C@@H]2O)[C@](C)(O)C[C@H](C)C(=NOCOCCOC)[C@H](C)[C@H](O)[C@]1(C)O`, for which the AC50 entry was “inactive”.
On to `CCCC[C@@H]1C[C@H]1C(NC(=O)c1ccco1)c1ccc(Cl)cc1` (stereo partly specified), for which the AC50 is 3.98 µM (active).
Still for that read-out and setting: for `C[N+](C)(CCCOc1ccccc1)c1ccccc1` the value was “inactive”; for `CCOc1c(Cl)cc(C(=O)Nc2ccccc2-c2ccccc2)cc1Cl`, 2.82 µM (active).
Same read-out and setting: for `Cc1ccc(S(=O)(=O)/C(C#N)=C/c2c(N3CC(C)OC(C)C3)nc3ccccn3c2=O)cc1` (stereo unspecified) the value was 11.2 µM (active).
In the case of `Cc1noc(NS(=O)(=O)c2ccc(N)cc2)c1C`, the activity, negative = inhibition is 2.14% [at 25.6 µM].
Turning to `CCCC(=O)N1c2ccccc2C(N(C(C)=O)c2ccccc2)CC1C` (stereo unspecified), the AC50 was 3.98 µM (active).
In the case of `CN(C)c1ccc(-c2cncnc2-n2ccnc2)cc1`, the activity, negative = inhibition was 15.2% [at 2.29 µM].
The same measure, in the same setting: the value for `Cc1cccc(CNc2cc(-c3ccc(N(C)C)cc3)ncn2)c1` was -14.7% [at 2.29 µM]; that for `O=C(Oc1ccc2c(c1)CN(Cc1ccccc1)CO2)c1ccccc1` was -0.387% [at 11.4 µM]; that for `NC1=N[C@H](c2ccc(Cl)cc2)N(c2ccc(S(=O)(=O)Nc3ncccn3)cc2)C(N)=N1` was 14.6% [at 11.4 µM].
Turning to `O=C(O)C1CCCCC1C(=O)Nc1cc(Cl)ccc1Cl` (stereo unspecified), the AC50 entry is “inactive”.
In the case of `COc1ccc(CNc2ncncc2-c2ccccc2CN(C)C)c(OC)c1`, the activity, negative = inhibition is -5.35% [at 2.29 µM].
Take `Clc1cccc(Nc2nnc(-c3ccccc3)c3ccccc23)c1`: the AC50 is 3.98 µM (active).
Regarding `O=C(NC1CCCCC1)C(c1ccccc1)N1CCOCC1` (stereo unspecified), the AC50 entry was “inactive”.
On to `Cc1ccc(-n2ncc3c2ncn2nc(-c4ccco4)nc32)c(C)c1`, for which the AC50 result was “inactive”.
Consider `COc1ccc2nc3oc(C(=O)NCc4cccs4)cc3cc2c1`, for which the AC50 entry is “inactive”.
Still for that read-out and setting: for `Cc1ccccc1S(=O)(=O)Oc1ccccc1C(=O)Oc1ccccc1` the value was 2.24 µM (active).
Regarding `COc1ccccc1-c1cncnc1-n1ccnc1`, the activity, negative = inhibition is -14.3% [at 2.29 µM].
As for `COc1ccc(NC(=O)N2CC3(CCN(C(=O)c4csnn4)CC3)C2)cc1`, the AC50 entry is “inactive”.
Turning to `CS(=O)(=O)Nc1cccc(-c2nc(N3CCNCC3)c3ccccc3n2)c1`, the activity, negative = inhibition is -1.92% [at 2.29 µM].
Still for that read-out and setting: for `Cc1cccc(C)c1NC(=O)[C@H](C)N` the value was 10.2% [at 25.6 µM].
